Where a chain is given by its changes, count along the chain named.

Our source for the binding signal values is publication PMC9838217, “Structure of SALL4 zinc finger domain reveals link between AT-rich DNA binding and Okihiro syndrome”.

Assay in all cases: HT-SELEX; high values mean tight binding
What all share (settings): protein: recombinant; vector His6-GST; dsDNA, one strand shown

The target in one assay is T1, SALL4 ZFC4 WT (HT-SELEX) (Mus musculus, UniProt Q8BX22 870-940).
T1 sequence: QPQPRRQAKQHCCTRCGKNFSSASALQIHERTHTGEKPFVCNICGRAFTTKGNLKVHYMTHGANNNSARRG
In outline:
(§1)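 In triplicate selections of up to 6 cycles, purified recombinant mouse SALL4 zinc finger cluster 4 (residues 870–940, 1 µg) was incubated 10 min at room temperature with library DNA (1.5 µg, then 200 ng) in 100 µl of 10 mM Tris–HCl pH 7.5, 50 mM NaCl, poly(dI-dC) and DTT, and complexes were captured on Ni2+ beads, washed and PCR-amplified. Sequencing was done on MiSeq with scanning for 6-mers. The binding signal is each canonical k-mer's read fraction, reported as fold change against the initial random library.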

Assay [1] concerns the target T2, SALL4 ZFC4 R900W (HT-SELEX) (Mus musculus, UniProt Q8BX22 870-940, R900W).
T2 sequence: T1 sequence with R31W
In short, it runs like this:
as §1

The target of assay [2] is T3, SALL4 ZFC4 G921D (HT-SELEX) (Mus musculus, UniProt Q8BX22 870-940, G921D).
T3 sequence: T1 sequence with G52D
In short, it runs like this:
as §1

For CAAAAG, the values for the binding signal (in the assay with SALL4 ZFC4 WT (HT-SELEX); in assay [1]; in assay [2]) were 1.03 ± 0.0267 fold-change vs cycle 0, 1.17 ± 0.0219 fold-change vs cycle 0 and 1.153 ± 0.00875 fold-change vs cycle 0, respectively.
For ACAGCT, the binding signal with SALL4 ZFC4 WT (HT-SELEX) is 0.616 ± 0.0411 fold-change vs cycle 0; in assay [1], 0.714 ± 0.0328 fold-change vs cycle 0; in assay [2], 0.811 ± 0.0395 fold-change vs cycle 0.
On the same counts, the results for CTACTC are 0.863 ± 0.0395 fold-change vs cycle 0, 0.998 ± 0.0566 fold-change vs cycle 0 and 0.992 ± 0.0109 fold-change vs cycle 0.
In the case of AACTGC, the binding signal with SALL4 ZFC4 WT (HT-SELEX) was 0.6 ± 0.0299 fold-change vs cycle 0; in assay [1], 0.647 ± 0.0277 fold-change vs cycle 0; in assay [2], 0.741 ± 0.0348 fold-change vs cycle 0.
Turning to GAGTCA, the binding signal stood at 0.822 ± 0.0312 fold-change vs cycle 0 with SALL4 ZFC4 WT (HT-SELEX), 0.955 ± 0.0308 fold-change vs cycle 0 in assay [1] and 0.993 ± 0.0145 fold-change vs cycle 0 in assay [2].
Take AACGTA: the binding signal came to 1.18 ± 0.0508 fold-change vs cycle 0 in the assay with SALL4 ZFC4 WT (HT-SELEX), 1.3 ± 0.0339 fold-change vs cycle 0 in assay [1] and 1.23 ± 0.0704 fold-change vs cycle 0 in assay [2].
CTGAAG: the results for the binding signal (in the assay with SALL4 ZFC4 WT (HT-SELEX); in assay [1]; in assay [2]) were 0.866 ± 0.0297 fold-change vs cycle 0, 1.01 ± 0.0356 fold-change vs cycle 0 and 1.03 ± 0.0122 fold-change vs cycle 0, respectively.
For the sequence CGCATA, the binding signal with SALL4 ZFC4 WT (HT-SELEX) amounted to 0.489 ± 0.0286 fold-change vs cycle 0; in assay [1] it was 0.499 ± 0.00702 fold-change vs cycle 0; in assay [2] it was 0.636 ± 0.061 fold-change vs cycle 0.
On the same counts, the results for AATTCT are 2.05 ± 0.0669 fold-change vs cycle 0, 1.99 ± 0.104 fold-change vs cycle 0 and 1.8 ± 0.162 fold-change vs cycle 0.
With CTTTGA, the results for the binding signal (with SALL4 ZFC4 WT (HT-SELEX); in assay [1]; in assay [2]) were 1.2 ± 0.0763 fold-change vs cycle 0, 1.36 ± 0.0716 fold-change vs cycle 0 and 1.33 ± 0.077 fold-change vs cycle 0, respectively.
As for AAGTAC, the binding signal in the assay with SALL4 ZFC4 WT (HT-SELEX) stood at 1.23 ± 0.0679 fold-change vs cycle 0; in assay [1] it was 1.37 ± 0.0898 fold-change vs cycle 0; in assay [2], 1.31 ± 0.0947 fold-change vs cycle 0.
With AAATGA, the figures for the binding signal (with SALL4 ZFC4 WT (HT-SELEX); in assay [1]; in assay [2]) were 2.02 ± 0.088 fold-change vs cycle 0, 1.91 ± 0.0687 fold-change vs cycle 0 and 1.75 ± 0.132 fold-change vs cycle 0, respectively.
Consider CCTTAG, for which the binding signal was 0.925 ± 0.0277 fold-change vs cycle 0 with SALL4 ZFC4 WT (HT-SELEX), 1.06 ± 0.0431 fold-change vs cycle 0 in assay [1] and 1.04 ± 0.0492 fold-change vs cycle 0 in assay [2].
On the same counts, the results for ACGGTA are 0.715 ± 0.031 fold-change vs cycle 0, 0.817 ± 0.0376 fold-change vs cycle 0 and 0.852 ± 0.0147 fold-change vs cycle 0.
As for TATAGA, the binding signal was determined as 2.35 ± 0.163 fold-change vs cycle 0 in the assay with SALL4 ZFC4 WT (HT-SELEX), 2.02 ± 0.132 fold-change vs cycle 0 in assay [1] and 1.81 ± 0.192 fold-change vs cycle 0 in assay [2].
As to TACCTA, the binding signal came out at 1.35 ± 0.0562 fold-change vs cycle 0 with SALL4 ZFC4 WT (HT-SELEX), 1.48 ± 0.0891 fold-change vs cycle 0 in assay [1] and 1.42 ± 0.0965 fold-change vs cycle 0 in assay [2].
ACTTGA: the binding signal with SALL4 ZFC4 WT (HT-SELEX) turned out to be 1.33 ± 0.0337 fold-change vs cycle 0; in assay [1], 1.5 ± 0.0479 fold-change vs cycle 0; in assay [2], 1.41 ± 0.0888 fold-change vs cycle 0.
As to GAACCA, the figures for the binding signal (in the assay with SALL4 ZFC4 WT (HT-SELEX); in assay [1]; in assay [2]) were 0.766 ± 0.0201 fold-change vs cycle 0, 0.871 ± 0.0494 fold-change vs cycle 0 and 0.937 ± 0.0521 fold-change vs cycle 0, respectively.
Consider CACCTA, for which the binding signal came to 0.824 ± 0.0556 fold-change vs cycle 0 with SALL4 ZFC4 WT (HT-SELEX), 0.915 ± 0.0444 fold-change vs cycle 0 in assay [1] and 0.976 ± 0.0474 fold-change vs cycle 0 in assay [2].
As to TAGCTA, the binding signal in the assay with SALL4 ZFC4 WT (HT-SELEX) stood at 1.22 ± 0.05 fold-change vs cycle 0; in assay [1], 1.3 ± 0.064 fold-change vs cycle 0; in assay [2] it was 1.29 ± 0.0827 fold-change vs cycle 0.
For AGGTCG, the binding signal was determined as 0.312 ± 0.0215 fold-change vs cycle 0 with SALL4 ZFC4 WT (HT-SELEX), 0.372 ± 0.0129 fold-change vs cycle 0 in assay [1] and 0.511 ± 0.0677 fold-change vs cycle 0 in assay [2].
For ATAGGC, the binding signal stood at 0.52 ± 0.0405 fold-change vs cycle 0 with SALL4 ZFC4 WT (HT-SELEX), 0.585 ± 0.0153 fold-change vs cycle 0 in assay [1] and 0.733 ± 0.0725 fold-change vs cycle 0 in assay [2].
As to TAAATA, the binding signal with SALL4 ZFC4 WT (HT-SELEX) amounted to 3.77 ± 0.207 fold-change vs cycle 0; in assay [1] it was 2.47 ± 0.107 fold-change vs cycle 0; in assay [2], 2.11 ± 0.184 fold-change vs cycle 0.
On to AACCTT, for which the binding signal is 1.35 ± 0.0624 fold-change vs cycle 0 in the assay with SALL4 ZFC4 WT (HT-SELEX), 1.5 ± 0.0445 fold-change vs cycle 0 in assay [1] and 1.39 ± 0.0775 fold-change vs cycle 0 in assay [2].
In the case of GTACCA, the results for the binding signal (with SALL4 ZFC4 WT (HT-SELEX); in assay [1]; in assay [2]) were 0.755 ± 0.0123 fold-change vs cycle 0, 0.835 ± 0.0283 fold-change vs cycle 0 and 0.893 ± 0.0178 fold-change vs cycle 0, respectively.
Take AGTTAA: the binding signal came to 1.95 ± 0.0954 fold-change vs cycle 0 in the assay with SALL4 ZFC4 WT (HT-SELEX), 2.13 ± 0.114 fold-change vs cycle 0 in assay [1] and 1.84 ± 0.201 fold-change vs cycle 0 in assay [2].
For the sequence ATAGTC, the results for the binding signal (with SALL4 ZFC4 WT (HT-SELEX); in assay [1]; in assay [2]) were 1.25 ± 0.0415 fold-change vs cycle 0, 1.31 ± 0.0594 fold-change vs cycle 0 and 1.33 ± 0.0589 fold-change vs cycle 0, respectively.
Take GCAAAC: the figures for the binding signal (with SALL4 ZFC4 WT (HT-SELEX); in assay [1]; in assay [2]) were 0.54 ± 0.031 fold-change vs cycle 0, 0.598 ± 0.00737 fold-change vs cycle 0 and 0.718 ± 0.0549 fold-change vs cycle 0, respectively.
With CTGGTA, the binding signal with SALL4 ZFC4 WT (HT-SELEX) was determined as 0.8022 ± 0.00263 fold-change vs cycle 0; in assay [1], 0.908 ± 0.0333 fold-change vs cycle 0; in assay [2], 0.954 ± 0.0144 fold-change vs cycle 0.
Take AACTAT: the binding signal with SALL4 ZFC4 WT (HT-SELEX) was found to be 2.16 ± 0.123 fold-change vs cycle 0; in assay [1], 1.96 ± 0.0882 fold-change vs cycle 0; in assay [2], 1.76 ± 0.173 fold-change vs cycle 0.
